This excerpt belongs to a sample that is enriched for hits.
Tgondii IFNg – T. gondii growth inhibition under IFN-gamma. AID 1259416. activity change, negative = inhibition, % (no concentration beside the values). Toxoplasma gondii growth in IFN-gamma-treated host cells; stronger effect = lower value. 69,000 compounds, 3.8% hits; in the data active = activity change below about -70%, passing the limit was not always enough;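 note: host cells are HeLa cells infected with Toxoplasma gondii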
The depositor's hits bear a star; i = inactive.

SMILES | Tgondii IFNg
COc1ccc(C(=O)N(Cc2cccc(OC)c2)C2(C(=O)NCc3ccccc3)CCN(C(C)=O)CC2)cc1 | -83*
COCC(NC(=O)c1cccc(CC2CCNCC2)c1)c1ccnn1C (configuration not stated) | 4
O=C(NCCc1csc(-c2cccc(F)c2)n1)c1cccc(Br)c1 | -81*
O=C(Nc1ccc(Cl)cc1)c1cnc(NC2CCCCC2)cc1C(F)(F)F | -110*
CCCCC(=O)N1CCC2(CC1)CN(CC(=O)OCC)CCN2C | 5
Cc1nnc([C@]23CCO[C@H]2CCN(C(=O)c2ccco2)C3)o1 | 133
Nc1ccc(-n2cnc(-c3cccs3)c2)cn1 | 35
CCOc1ccccc1Nc1nc(-c2nnc(-c3ccc(OC)cc3)o2)nc2ccccc12 | -12
COc1ccc(N2CSCc3nc4ccccc4n3C2)cc1 | 186
CN(C)Cc1c(C(=O)NCCOc2ccc(C(=O)NO)cc2)oc2ccccc12 | -74*
CCOc1ccc(-c2nc(Cn3nnc(C(=O)Nc4cc(F)ccc4C)c3C)c(C)o2)cc1 | 73
Cc1onc(-c2ccccc2)c1C(=O)Oc1ccccc1N1CCOCC1 | -18
COc1cc2c(cc1OC(C)C)[C@H](c1ccc(Cl)cc1)N(c1ccc(N(C)CC3CCC(N4CCN(C)C(=O)C4)CC3)cc1)C(=O)C2 (some centres not stated) | -79*
COc1ccc2c(c1)NC1(CCN(C(=O)Nc3ccc(C)cc3Cl)CC1)c1cccn1-2 | 151
CN(C)c1cc(C2CCN(C(=O)C3CCCCC3)CC2)nc(-c2cnccn2)n1 | 11
COc1ncccc1-c1[nH]cnc1-c1ccccc1 | -15
COc1ccc(-c2ccccc2[C@@H]2[C@@H](C#N)N(C(=O)NC(C)C)[C@H]2CO)cc1 | 24
O=C(Cn1ncc2c(N3CCCCCC3)ncnc21)NCc1ccccc1Cl | 37
Cc1ccc(C2c3[nH]c4ccccc4c3CCN2C(=O)c2ccnn2C)cc1 (configuration not stated) | 175
CCSc1nc(CC(=O)NCCc2c[nH]c3ccccc23)cs1 | 27
Cc1cc(F)ccc1NC(=O)c1c(O)c2cccnc2n(-c2ccccc2)c1=O | -27
C[C@@H]1CN([C@H](C)CO)C(=O)c2c(c3ccccc3n2C)-c2ccccc2CO[C@@H]1CN(C)S(=O)(=O)c1ccc([N+](=O)[O-])cc1 | -24
CN(C)C(=O)c1ccc(-c2ccc(CC(=O)O)cc2)cc1 | 11
Clc1ccc(-c2nc(C34CC5CC(CC(C5)C3)C4)cs2)cc1 | 68
Cc1cc2cc(NC(=O)c3ccc(-n4cnnc4)cc3)cc(Cl)c2o1 | -9
SMILES | Tgondii IFNg
COc1ccc(S(=O)(=O)N(C)C[C@@H]2OCCCC[C@H](C)Oc3ccc(NC(=O)Cc4ccccc4)cc3C(=O)N([C@H](C)CO)C[C@@H]2C)cc1 | -92*
Cc1cnn(Cc2nc(-c3ccc(NC(=O)c4cccs4)cc3)oc2C)c1 | -76*
COc1ccc2c3c([nH]c2c1)[C@H](CO)N(S(C)(=O)=O)CC31CCN(CC2CCCC2)CC1 | 130
Cc1ccc(Sc2ccc(NC(=O)Nc3ccc(OC(F)(F)F)cc3)cn2)cc1 | -67
c1cc(-c2cnn3cc(-c4ccc(OCCN5CCCCC5)cc4)cnc23)ccn1 | -75*
COc1ccc(-c2nc(CCNC(=O)c3ccccc3Br)cs2)cc1 | i
COc1cccc(-c2nccn2CCc2cnc[nH]2)c1OC | 8
Clc1ccc(C(Cn2ccnc2)OCc2ccc(Sc3ccccc3)cc2)c(Cl)c1 (configuration not stated) | -78*
Cc1nc2nnc3ccc(C(=O)N(C)Cc4ccccn4)cc3c2n1Cc1ccccc1 | -109*
CCOC(=O)C1CCN(C(=O)c2oc3ccc4c(c3c2C)C(O)CC2(CCCCC2)O4)CC1 (configuration not stated) | -81*
Cc1ccc(CN2CCC3(CC2)CCN3CC(=O)N(C)C)s1 | -30
COc1ccc(CCC(=O)N2CCC3(CC2)Nc2ccccc2-n2cccc23)cc1 | -115*
Cc1ccc(C(=O)Nc2ccc3c(c2)CCC(=O)N3)c(C)c1 | 20
Cc1cc(C)c(S(=O)(=O)N2CCC3(CC2)Nc2cc(F)ccc2-n2cccc23)c(C)c1 | 28
CCC(=O)N1C[C@H]2OC(=O)N(CCCc3ccc(OC)cc3)[C@H]2C1 | 6
CC(C)(C)NC(=O)[C@H]1CCC2C3CC[C@H]4NC(=O)C=C[C@]4(C)C3CC[C@@]21C (some centres not stated) | -4
O=C(NCCN1C(=O)CSC1=O)c1ccc(N2C(=O)CCC2=O)cc1 | 2
CCOc1ccc(C2c3[nH]c4ccccc4c3CCN2C(=O)c2ccc(OC)cc2)cc1 (configuration not stated) | -76
COCCN1CC2(CCC1=O)CCN(C(=O)c1ccncn1)CC2 | -39
COc1cc(CN2CCC(O)(c3ccccc3)C2)ccc1OCCN1CCOCC1 (configuration not stated) | 25
COCCN1C(=O)CCc2cc(NC(=O)c3ccccc3Br)ccc21 | -23
CCCCn1c(=O)cc(O)c2ccccc21 | -3
c1ccc2c(NC3=NCCCCS3)cccc2c1 | -15
COc1ccccc1C(NC(=O)c1ccn(C(F)F)n1)c1ccccc1 (configuration not stated) | 3
COc1ccc(CNC(=O)c2nc(Nc3ccccc3)c3ccccc3n2)cc1OC | -42
SMILES | Tgondii IFNg
O=C(Cc1ccccc1)Nc1cccc(NC(=O)c2ccnnc2)c1 | 6
CC1CCN(S(=O)(=O)c2ccc3c(ccc(=O)n3CC(=O)NC3CC3)c2)CC1 | -5
Cc1cncc(C(=O)Nc2ccc(NC(=O)c3ccc(C)o3)cc2)c1 | -6
CN1CCC(N2CCN(C(=O)Cn3c(=O)n(-c4ccccc4)c4ncccc43)CC2)CC1 | -12
CNC(=O)c1ccc(C2CCCN2C(=O)c2cn[nH]n2)s1 (configuration not stated) | 2
O=C(Nc1cc(C(F)(F)F)cc(C(F)(F)F)c1)NC1CCc2ccccc2O1 (configuration not stated) | -82*
COCCN1C(=O)CCc2cc(NC(=O)Cc3ccccc3C)ccc21 | 61
O=C(Cn1ncc2c(N3CCOCC3)ncnc21)NCc1ccc(C(F)(F)F)cc1 | -35
Cc1ccc(-c2nnc(-c3nc(N4CCc5ccccc54)c4ccccc4n3)o2)cc1 | 306
Cc1n[nH]c(C)c1N=Nc1cc(Cl)cc(Cl)c1 | -92*
C=CCc1ccc(OCc2ccc(C(=O)N3CCc4ccccc43)o2)c(OC)c1 | 19
Cc1nc(CN(C)C(=O)Cc2cc3c(cc2Cl)OCCO3)no1 | -1
O=C(C1=Cc2ccccc2OC=C1)N1CC(c2cccnc2)C1 | 50
CSc1ccc(C(=O)C2CCCN(S(=O)(=O)c3ccccc3)C2)cc1 (configuration not stated) | -30
COc1ccccc1C(=O)Nc1ccc(-c2nc(Cn3cccn3)c(C)o2)cc1 | -25
CC(C)C(=O)N1CCC2C(C[C@@H](CN(C)C)N2c2nccs2)C1 (some centres not stated) | 30
O=C(NCc1ccco1)c1c(O)c2cccnc2n(-c2ccc(F)cc2)c1=O | -79*
O=C(CCCOc1ccc(Cl)cc1Cl)NCc1ccccn1 | 13
Cc1noc(C)c1NC(=O)Nc1ccc2c(c1)C(=O)N([C@@H](C)CO)C[C@H](C)[C@H](CN(C)S(=O)(=O)c1cccs1)OCCCC[C@@H](C)O2 | 328
COCC(=O)N1CCC(c2nc3ccc(-c4ccncc4)cn3n2)CC1 | 0
O=c1oc2ccccc2c2c1C(c1ccc3c(c1)OCO3)Nc1ccc3ccccc3c1-2 (configuration not stated) | 57
CCOc1ccc2oc(C)c(C(=O)NCC3CCN(C)C3)c2c1 (configuration not stated) | -52
COCC(=O)N1CCC2(CC1)Nc1ccc(C)c(C)c1-n1cccc12 | 22
O=C(C1CCCC1)N1CCc2c([nH]c3ccccc23)C12CCN(Cc1ccccc1)CC2 | -37
CCN(CC)c1ccc2c(C)c(CC(C)=O)c(=O)oc2c1 | -98*
